Compounds with a hit are over-represented: about 7.7% of the library has one in this group of screens.
Sm TGR block: inhibitors of Schistosoma mansoni thioredoxin glutathione reductase; purified TGR, DTNB reduction, TNB absorbance 405 nm; Potency, µM (top dose mostly 114 µM), for the others: at the highest dose activity change, negative = inhibition, actives largely listed as inhibitors; 3% of 360,000 active; further: potency means the concentration at half of the fitted maximal effect; nearly all actives have a fitted effect of over 60% in size
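Kinetic colorimetric format: TGR-catalysed, NADPH-driven DTNB reduction monitored via TNB absorbance. Enzyme dispensed at 20 nM; compound exposure 15 min at room temperature before reaction start.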
TbPYK inhibitor: blocks Trypanosoma brucei pyruvate kinase; Q57TT1; 0.12% of 410,000 active; AID 624173; TbPYK enzyme, Kinase-Glo Plus ATP luminescence, 45 min; Potency, µM (series often up to 76.8 µM), for inactives: at the top dose activity, negative = inhibition, actives largely listed as inhibitors; further: potency means the concentration at half of the fitted maximal effect; nearly all actives have a fitted effect of over 50% in size
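Screened from lowest to highest concentration, compounds were pinned into TbPYK/substrate mixtures, and ADP (130 uM final) was added. Plates sat at room temperature for 45 min prior to Kinase-Glo Plus detection by luminescence.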
FBPA Giardia inh: inhibitors of Giardia lamblia fructose-1,6-bisphosphate aldolase; purified Giardia FBPA; Potency, µM (top dose mostly 59.6 µM), inactives show at the highest dose activity, negative = inhibition, actives largely listed as inhibitors; 0.71% of 290,000 active; A8B2U2; AID 2451; further: potency means the concentration at half of the fitted maximal effect; nearly all actives have a fitted effect of over 55% in size
Target sequence (A8B2U2 whole entry, looked up): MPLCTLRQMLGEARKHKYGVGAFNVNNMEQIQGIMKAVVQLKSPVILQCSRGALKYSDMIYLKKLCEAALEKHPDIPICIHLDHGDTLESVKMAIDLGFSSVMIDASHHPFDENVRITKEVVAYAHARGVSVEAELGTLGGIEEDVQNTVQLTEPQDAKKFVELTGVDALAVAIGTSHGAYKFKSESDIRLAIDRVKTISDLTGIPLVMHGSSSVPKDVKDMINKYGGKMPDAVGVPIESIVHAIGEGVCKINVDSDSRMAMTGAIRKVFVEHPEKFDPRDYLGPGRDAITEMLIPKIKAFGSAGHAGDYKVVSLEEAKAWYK
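40 nM FBPA preincubated 10 min at RT with compound (up to 57.5 uM final), then substrate plus GAPDH/TPI/NAD/arsenate coupling and diaphorase/resazurin added. Fluorescence read after 20 min at RT, 525/598 nm.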
FMDV inh: blocks foot and mouth disease virus. Potency, µM (highest dose often 57.9 µM), without a hit: top-dose activity change, negative = inhibition, usual class: inhibitors. 1.2% of 410,000 active. FMDV antiviral cell-based qHTS; calls by dose curve; tested in HEK293T cells; further: read-out not given here; potency means the concentration at half of the fitted maximal effect; nearly all actives have a fitted effect of over 45% in size
HCMV inh: human cytomegalovirus inhibition; HFF cells, HCMV-luciferase reporter, 72 h; active compounds read low; activity change, negative = inhibition, % at 57.5 µM; 4.5% of 410,000 active; in the data active means activity change below about -60%; inconclusive means no clear call, values can overlap the other calls; inactive means above about -39%
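Screen run at 2 compound doses on HFFs infected with reporter HCMV, MOI 1 PFU/cell. Luciferase activity from cell lysates at 72 h post infection gave inhibition relative to buffer-only and Salinomycin wells.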
RE007 growth inh: less growth of the S. pombe RE007 Vpr strain. 0.21% of 360,000 active. Potency, µM (top dose mostly 92.2 µM), without a hit: at the top dose activity change, negative = less growth, usual class: inhibitors. S. pombe RE007 Vpr strain, BacTiter-Glo ATP luminescence, 24 h. AID 651644; active means well fitted falling curve with a large enough effect; inconclusive means small, poorly fitted or top-dose-only effect; inactive means no such curve, though single readings can be large or run the other way; further: potency means the concentration at half of the fitted maximal effect; nearly all actives have a fitted effect of over 50% in size
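Fission yeast strain RE007, carrying one chromosomally integrated HIV-1 vpr copy, was seeded at OD 0.01 in PMG+AL medium with 23 nL pinned compound. After 24 h at 30 °C and 99% humidity, viability was read by BacTiter-Glo luminescence.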
Numbers without * were called inactive; ? = inconclusive; / = no result given; [ ] = dose if it differs, or a comment. Unless noted, the call rests on the fitted dose curve; in most records, active means well fitted curve in the direction sought with a large enough effect; inconclusive means small, poorly fitted or top-dose-only effect, or another doubt; inactive means no such curve, though single readings can be large; an effect the other way counts as inactive or inconclusive. On the % scale 0 is the no-effect control and ±100 the full control effect.

SMILES	Sm TGR block	TbPYK inhibitor	FBPA Giardia inh	FMDV inh	HCMV inh	RE007 growth inh
O=C(CSc1ccc(-c2ccco2)nn1)N1CCCC1	17.8µM*	-19.7%	-14.3%	2.6%	9.0	-12.7%
CN=c1scc(-c2ccc(F)cc2)n1/N=C/c1ccc(O)c(O)c1	11.2µM*	-29.5%	?	1.26µM*	-66.6*	-5.0%
Cn1cc(CN2CCc3ccccc3C2)c2ccccc21	?	1.0%	-28.5%	-3.1%	36.7	-2.2%
CC(=O)N1CCCc2cc(S(=O)(=O)N(C)CC(=O)Nc3cccc(Cl)c3C)ccc21	3.7%	-4.5%	/	0.0%	-25.4	/
Cn1cnnc1SC1c2cccc3cccc(c23)C1NS(=O)(=O)c1ccccc1 (stereo not given)	0.0%	-1.4%	22.6%	4.3%	16.3	10.2%
Cc1ccc(Nc2nc(-c3c(C)nc4ccccn34)cs2)cc1	5.3%	-9.9%	-24.1%	25.1µM*	-101.4*	?
CC(=O)N1N=C(c2ccco2)CC1c1cc2cc(C)ccc2nc1Cl (stereo not given)	?	-9.6%	6.4%	-3.5%	-23.8	-5.3%
COc1ccccc1-c1cc(C(F)(F)F)nc(S(=O)(=O)CCCC(=O)Nc2cc(C)on2)n1	4.0%	-11.0%	-3.4%	12.6µM*	-96.0*	16.4%
Cc1ccc(S(=O)(=O)NC(=S)NC2CCCCC2)cc1	31.6µM*	1.0%	-6.5%	10.6%	29.2	1.4%
CC1CCc2cc(F)cc3c(=O)c(C(=O)O)cn1c23 (stereo not given)	7.9%	-3.7%	?	-11.8%	-71.0*	6.2%[18.4 µM]
NC(=O)CC(NC(=O)Cc1cccc2ccccc12)c1ccc(NCCOc2ccccc2)c([N+](=O)[O-])c1 (stereo not given)	-0.9%	0.5%	0.6%	0.0%	-68.5*	-13.8%
O=C(CN1CCN(S(=O)(=O)c2ccc(Cl)cc2)CC1)N1CCCC1	-13.2%	-1.0%	/	-11.1%	-14.9	-11.1%
CC1(C)Cc2c(C#N)c(N3CCN(C(=O)c4ccco4)CC3)nc(-c3ccco3)c2CS1	2.82µM*	?	-28.6%	-26.0%	18.2	-1.2%
Cc1c(C(=O)N2CCN(Cc3ccc4c(c3)OCO4)CC2)sc2ncnc(N3CCN(c4ccccc4)CC3)c12	-9.2%	-3.7%	16.3%	2.51µM*	-85.8*	-6.0%
CO/N=C(/C(=O)N[C@@H]1C(=O)N2C(C(=O)[O-])=C(C[n+]3ccn4ncccc43)CS[C@H]12)c1nsc(N)n1	/	-6.3%	/	/	/	/
CCCC(=O)N1CCN(c2ccc(NC(=O)c3ccc4c(c3)OCCO4)cc2)CC1	-1.8%	7.1%	4.9%	?	40.1	-15.1%
COc1ccc2[nH]c3nc(SCc4nnc(-c5ccccc5)o4)nnc3c2c1	0.8%	-10.2%	0.0%	-13.3%	-94.3*	24.8%
Cc1ccccc1NC(=O)CSc1nnc(COc2ccc(Cl)cc2)o1	-16.5%	0.0%	/	1.1%	-1.8	/
O=C(O)C1CCN(S(=O)(=O)c2ccc3[nH]ccc3c2)CC1	/	-0.4%	/	0.3%	-19.9	-2.0%
CCN1C(=NCC(C)C)N[C@@H](c2cccc(C(F)(F)F)c2)C(C(=O)OC)=C1C	6.0%	-0.6%	22.6%	-21.9%	-23.7	-16.1%
CCC(NC(=S)NC1CCCCC1)c1ccccc1 (stereo not given)	6.7%	/	3.0%	/	-89.2*	/
O=C(COc1ccc(Cl)cc1)Nc1ncc([N+](=O)[O-])s1	-30.6%	4.1%	4.2%	-45.5%	-61.2*	4.7%
COc1ccccc1S(=O)(=O)N(C)C[C@H]1Oc2cc(Br)ccc2S(=O)(=O)N([C@H](C)CO)C[C@H]1C	/	/	/	/	-23.0	/
COc1ccc(C(=O)CSc2nnc(-c3cccnc3)n2Cc2ccco2)cc1	56.2µM*	-11.2%	3.4%	-20.1%	44.0	-21.6%
Cc1ccc(C(=O)NNC(=O)CCCN2C(=O)/C(=C/c3ccccc3Cl)SC2=S)cc1	-23.1%	-12.3%	3.1%	?	?	-16.4%
SMILES	Sm TGR block	TbPYK inhibitor	FBPA Giardia inh	FMDV inh	HCMV inh	RE007 growth inh
NS(=O)(=O)c1ccc(N/N=C/c2cn(-c3ccccc3)nc2-c2cccs2)cc1	-4.7%	-12.6%	1.8%	-25.3%	-76.6*	-4.7%
O=C(COc1cccc2ccccc12)N/N=C/C=C/c1ccccc1	-0.9%	-2.5%	8.3%	-15.4%	-62.0*	-2.5%
CN(C)CCCN(C(=O)c1ccc(S(=O)(=O)N2CCc3ccccc3C2)cc1)c1nc2c(F)cccc2s1	-18.1%	-0.3%	-22.7%	-15.7%	13.9	-6.3%
N#CC(c1ccccc1)C1CCN(Cc2ccccc2)CC1 (stereo not given)	89.1µM*	-9.7%	-18.0%	-20.8%	-9.4	-6.7%
CCn1c(=O)cc(SCC(=O)NCCc2cccc(C)c2)c2ccccc21	1.2%	1.1%	/	-0.8%	6.6	/
CC(C)Oc1ccc(CNC(=O)CCCn2c(=O)c3cccn3c3cccnc32)cc1	8.3%	6.8%	/	-1.1%	-67.7*	/
CCOc1ccc(-n2c(-c3ccco3)nc3c(cnn3-c3ccc(C)cc3)c2=O)cc1	5.1%	0.9%	-4.3%	-23.7%	19.0	-20.8%
O=C(Nc1ccc(N2CCOCC2)c(S(=O)(=O)Nc2ccccc2Cl)c1)c1ccccc1	-9.2%	2.0%	/	44.3%	-22.3	-13.7%
COc1ccc(C2/C=C\C(c3ccc(OC)cc3)N(Cc3ccc(F)cc3)C(=O)C(=O)N2Cc2ccc(F)cc2)cc1 (stereo not given)	/	/	4.5%	/	/	/
Cc1cc2c3c(cccc3n1)C(=O)c1ccccc1-2	/	/	0.2%	-12.7%	/	/
CCC(C)c1ccccc1NC(=O)COc1ccc(-c2nnco2)cc1 (stereo not given)	0.8%	4.4%	/	-3.6%	-17.3	8.9%
CCOC(=O)c1ccc(N=c2ssnc2Cl)cc1	-28.5%	35.5µM*	?	-22.1%	?	?
O=C(C1CCCN(c2ncnc3c2nc2n3CCCCC2)C1)N1CCN(c2cccc(Cl)c2)CC1 (stereo not given)	-6.4%	9.3%	-1.0%	?	-28.9	5.6%
O=[N+]([O-])c1cc(-c2csc(NCCc3nc4cc(C(F)(F)F)ccc4n3CCCO)n2)ccc1Cl	/	0.3%	/	?	16.5	6.6%
CC(C)(C)C(=O)N1CCN(c2ccc(NC(=O)c3ccc4c(c3)OCCO4)cc2)CC1	-8.0%	-3.7%	-4.0%	31.6µM*	-67.5*	-5.1%
CC1CCc2nc(N)c(C#N)c(-c3ccncc3)c2C1 (stereo not given)	7.4%	-3.0%	1.1%	-13.9%	-23.3	6.4%
O=C(Nc1nc(-c2ccccn2)cs1)c1ncc(Cl)c(Cl)c1Cl	-1.2%	-23.2%	0.1%	-23.8%	-6.4	?
Cc1cccc2sc(N(CCCN(C)C)C(=O)c3ccc(S(=O)(=O)N4CCc5ccccc5C4)cc3)nc12	-7.6%	6.7%	-9.8%	-16.6%	-99.6*	6.5%
Cc1cccc(-c2nn3c(=O)cc(CN4CCN(C(=O)/C=C/c5ccccc5)CC4)nc3s2)c1	-7.7%	-0.5%	/	9.9%	-0.1	/
COc1cccc(/C=C2/SC(=S)N(CCCC(=O)Nc3ccc(O)cc3)C2=O)c1	5.3%	1.1%	/	26.4%	-99.4*	0.3%
CC(C)Oc1ccccc1C1C=C(C(=O)O)Nc2ncnn21 (stereo not given)	-7.8%	4.7%	/	0.0%	7.3	/
CC1=C(C(=O)OCc2ccc(C)cc2)C(c2cccc(F)c2F)CC(=O)N1 (stereo not given)	-7.2%	3.2%	/	?	-21.3	/
